This experiment has as its system Plasmodium falciparum. Kind of experiment: GSK_TCMDC: Inhibition of Plasmodium falciparum Dd2 in whole red blood cells, using parasite LDH activity as an index of growth. Test compounds present at 2uM. Type of experiment: functional.
Usually Inhibition stands for the share of the control response that was lost under treatment. A lower Inhibition goes with a weak effect. `O=C(N[C@@H](Cc1ccccc1)C(=O)NC1CCCCC1)c1ccc(O)c(-c2cccc(C(F)(F)F)c2)c1` yielded an Inhibition of 36%.

As for `CCOC(=O)NCCSC(C)(C)[C@H](NC(=O)[C@H](Cc1cc2ccccc2s1)[C@H](CC)N(O)C=O)C(=O)Nc1nccs1`, the Inhibition is reported as 98%.

Turning to `Nc1nc(N)c2nc(C3CC=CCC3)c(N)nc2n1` (stereo not drawn), the Inhibition was found to be 0%.

The compound `CC(=O)N1CCN(c2ccc(NC(=O)c3oc(-c4ccccc4)nc3C(F)(F)F)cn2)CC1` returned an Inhibition of 93%. The figure for `COc1ccc(CN2CCC(Oc3cccc(NC(=O)c4ccc(C(F)(F)F)cc4)c3)CC2)cc1.O=C(O)C(F)(F)F` is 20%; for `O=C(NC1CCN(Cc2ccsc2)CC1)c1ccc(-c2cccc(C(F)(F)F)c2)s1.O=C(O)C(F)(F)F` it is 3%. The result for `O=C(O)C(F)(F)F.O=S(=O)(NCCN1CCCC1)c1ccc(-c2cccc(CNCc3ccc(F)cc3)c2)cc1F` reads 36%. The figure for `CC(C)C[C@H](NC(=O)c1ccc(F)cc1)C(=O)N[C@H](/C=N/NC(=O)c1ccccc1)CCc1ccccc1` is 61%. Compound `COc1ccc2nccc(N/N=C/c3cccc([N+](=O)[O-])c3)c2c1` showed an Inhibition of 98%.

In the case of `COc1ccc2ncc(C#N)c(CCN3CCC(NCc4ccc5c(c4)NC(=O)CO5)CC3)c2c1.Cl`, the Inhibition was 43%. The result for `CCC(C)(C)c1ccc(OCC(O)CN2CCCCC2)c(C(C)(C)CC)c1` (stereo not drawn) reads 26%; that for `CCC1CCCCN1S(=O)(=O)c1ccc(NC(=O)c2cc(C)on2)cc1` (stereo not drawn), 53%. The result for `Cc1ccc2nc(C)cc(N/N=C/c3ccc([N+](=O)[O-])cc3)c2c1` reads 15%.
